Screens: PubChem, several laboratories
Compounds with a hit are over-represented: about 6.7% of the library has one in this group of screens.
FBA Mtb inh – Mtb FBA enzyme inhibitors, primary screen, biochemical, fluorescence, strain H37Rv; purified M. tuberculosis FBA, fluorescence read-out; inhibition, % at 1 µM; actives 2.3% (n = 360,000); in the data active = inhibition above about 27%
BoNT A protease – BoNT/A light chain protease inhibitors, primary screen, biochemical, flow cytometry, MLPCN library; Botulinum neurotoxin type A light chain protease (Clostridium botulinum A str. ATCC 3502); multiplex microsphere protease substrate cleavage; inhibition, % at 10 µM; actives 0.17% (n = 360,000); AID 588499, 2011
Bead autofluor – counter-screen for toxin protease inhibitors: compound fluorescence. compound autofluorescence counterscreen, microsphere flow cytometry; stronger effect = higher value. fluorescence intensity (concentration not given with the values). actives 3.1% (n = 360,000). AID 624483; in the data active = fluorescence intensity above about 16000; inconclusive = no clear call, values can overlap the other calls
Anthrax LF prot – Bacillus anthracis LF protease inhibitors, primary screen, biochemical, multiplex microsphere, MLPCN library. Lethal factor (Bacillus anthracis), P15917. multiplex microsphere protease cleavage assay. AID 588501, 2011. inhibition, % at 10 µM. actives 0.12% (n = 360,000)
BoNT F protease – BoNT/F light chain protease inhibitors, primary screen, biochemical, flow cytometry, MLPCN library; Multiplex microsphere protease cleavage assay; inhibition, % at 10 µM; actives 0.22% (n = 360,000); AID 588497, 2011; in the data active = inhibition above about 35%, passing the limit was not always enough; inconclusive = no clear call, values can overlap the other calls
GDH-TPI counter – GDH-TPI coupling enzyme inhibitors, primary screen, artefact control for M. tuberculosis FBA inhibitor project, biochemical, absorbance, full deck | GDH-TPI coupled enzyme counterscreen, NADH absorbance | inhibition, % at 4.8 µM | actives 1.2% (n = 360,000) | AID 588335, 2011; in the data active = inhibition above about 30%
Of the large screens only hits and unclear results are named; the others gave an inactive call. Cut-off read from the data, not from the text of the source, unless noted: active = inhibition above about 30%; inconclusive = no clear call, values can overlap the other calls; inactive = below that.

O=C(N/N=C/c1ccc([N+](=O)[O-])o1)C1CCCC1	none
Cc1ccc(NC(=O)c2c(C(F)(F)F)nn(C)c2SCc2ccc(Cl)cc2)cc1C	Bead autofluor 18135
O=P(Nc1c(Cl)cccc1Cl)(c1ccccc1)c1nc2c(s1)CCCC2 (stereo not drawn)	Bead autofluor 23723
COc1cccc(C(=O)COc2ccc3c(C)c(Cc4ccccc4)c(=O)oc3c2)c1	none
O=c1c2ccccc2nc(N2CCCC2)n1-c1ccc(Cl)cc1	Bead autofluor 22940
COc1ccc(-n2c(=S)[nH]c3cc(C(=O)NCc4ccco4)ccc3c2=O)c(OC)c1	none
O=C(c1nn2c(C(F)(F)F)cc(-c3ccco3)nc2c1Br)N1CCCc2ccccc21	none
Cc1ccc(F)cc1NS(=O)(=O)c1ccc(Cl)s1	none
CCCCCCc1nc2ccccc2c(=O)n1N	FBA Mtb inh 136
CCCC(=O)Nc1cccc(-c2nc3ccccc3o2)c1	none
N#Cc1c(NC(=O)CSc2nc(N)cc(=O)[nH]2)sc2c1CCCCCC2	none
CC(=O)c1c(COC(=O)c2cccc(C)c2)nc2ccccc2[n+]1[O-]	BoNT F protease inconclusive, GDH-TPI counter 31
Cc1cccc(Nc2nc(N3CCN(C)CC3)nc(N)c2[N+](=O)[O-])c1	none
CN(C)CCCn1c(-c2ccccc2)nc(=S)c2c1CCCC2	BoNT A protease inconclusive, Bead autofluor 19594
Cc1csc2nc(O)c(C(=O)NC3CCCCCC3)c(=O)n12	Bead autofluor 18119
O=C1CC(c2ccc(F)cc2)CC2=C1C(c1ccc([N+](=O)[O-])o1)Nc1ccccc1N2 (stereo not drawn)	GDH-TPI counter 38 (no result: BoNT A protease, Bead autofluor, Anthrax LF prot, BoNT F protease)
Cc1ccc(NC(=O)c2c(C(F)(F)F)nn(C)c2SCc2cccc(C(F)(F)F)c2)cc1C	Bead autofluor 16554
CC(=O)c1ccc(NC(=S)N2CCCC2)cc1	none
O=C(CN1CCN(c2nc(-c3ccc(F)cc3)cs2)CC1)NCc1ccc2c(c1)OCO2	Bead autofluor 23682
O=C(O)c1ccc(Cl)c(NC(=O)C2CCCN2S(=O)(=O)c2cccc3nsnc23)c1 (stereo not drawn)	Bead autofluor 20420
COC(=O)COc1ccc2cc(-c3ccccc3)c(=O)oc2c1	FBA Mtb inh active, GDH-TPI counter 38
CCN(CC)S(=O)(=O)c1ccc(C(=O)/C=C/c2ccc(-c3ccc([N+](=O)[O-])cc3)o2)cc1	BoNT A protease 79.3, Anthrax LF prot 47.5
CCCCC(=O)Nc1ccc2oc(-c3cccnc3)nc2c1	FBA Mtb inh 141
NC(=O)Nc1ccc(Cl)cc1	none
Cc1ccc(NC(=O)c2ccccc2N(C)S(C)(=O)=O)cc1C	Bead autofluor 23559
O=C(CCCN1C(=O)S/C(=C\C=C\c2ccccc2)C1=O)Nc1ccc(O)cc1	none
COCCn1cc(C(=O)N2CCC(C)CC2)c2c3ccccc3n(C)c2c1=O	FBA Mtb inh 43
CCN(CC)C(=O)C1=C(C)N(CCCN2CCCC2=O)C(=O)C(CC(=O)NC2CC2)C1 (stereo not drawn)	none
Cc1cc(C)cc(N=c2c([N+](=O)[O-])nn(-c3cccc(Cl)c3)n2O)c1	Bead autofluor 22853
Cc1nn(C)cc1C(C(=O)NC1CCCCC1)N(C(=O)c1cnccn1)c1ccc(Oc2ccccc2)cc1 (stereo not drawn)	none
Cc1nn(C(=O)c2cc3sccc3[nH]2)c(C)c1C	GDH-TPI counter 35
CCOc1ccc(Nc2cc(C)nc(N3CCOCC3)n2)cc1	none
Fc1ccc(Nc2ncnc3ccccc23)cc1	none
O=C(c1ccncc1)c1ccc(N2CCN(C3CC(=O)N(Cc4cccs4)C3=O)CC2)cc1 (stereo not drawn)	GDH-TPI counter 38
CCCCOC(=O)Nc1nnc(CCc2ccccc2)s1	none
O=C(NCc1ccc(F)cc1)c1noc2c1CCCCC2	none
COc1ccc(/C=N/N=C2/NC(=O)CC(C(=O)O)S2)cc1 (stereo not drawn)	GDH-TPI counter 55
NC(=O)NC(c1ccccc1)c1ccccc1F (stereo not drawn)	Bead autofluor 23015
COc1cc(NC(=S)N2c3ccccc3CC2C)cc(OC)c1 (stereo not drawn)	none
COc1cccc(C(=O)NC(c2ccccc2)C2CCCC2)c1 (stereo not drawn)	none
CC1=CC(=O)C=C(C)C1=NOc1ccc([N+](=O)[O-])cc1	none
Oc1c(C=C2N=c3ccccc3=N2)sc(=S)n1-c1ccc(F)cc1	BoNT A protease 54, Anthrax LF prot 34
CCCc1c(C)c2ccc(OCC(C)=O)cc2oc1=O	FBA Mtb inh 124.1
Cc1cccc(-n2nnnc2SCC(=O)c2cc(C)n(Cc3ccco3)c2C)c1	BoNT A protease inconclusive, Bead autofluor 22516
CCOc1ccc(CC(=O)Nc2sc(Cc3ccccc3)cc2C(N)=O)cc1OCC	Bead autofluor 17390
O=C(COc1ccc(S(=O)(=O)N2CCCC2)cc1Cl)NC1CC1	Bead autofluor 24369
BrC(=C\c1ccccc1)/C=N/Nc1nc(N2CCOCC2)nc(N2CCOCC2)n1	GDH-TPI counter 31
C=CCNC(=O)c1cc2c(=O)n3ccccc3nc2s1	FBA Mtb inh active
CCCOc1cccc(-c2nnc(NC(=O)c3ccco3)s2)c1	GDH-TPI counter 49
COc1cc(OC)c(OC)cc1/C=N/NC(=O)c1cc(-c2cccn2C)n[nH]1	GDH-TPI counter 38
CCCCCCC(=O)N/N=C/c1c(O)n(C(C)CC)c(=S)[nH]c1=O (stereo not drawn)	none
O=C(COc1ccccc1C(=O)O)Nc1cccc2ccccc12	none
CCc1ccc(CCC(=O)Nc2nnc(CC)s2)o1	Bead autofluor 16177
Cc1cc(C)c2nc(SCCc3ccccc3)nc(C)c2c1	none
CC1CCN(C(=O)CSc2nc3ccccc3s2)CC1	Bead autofluor 23396
NC(=O)c1ccccc1NC(=O)Nc1cccc(Cl)c1	Bead autofluor 20064
COc1ccc(C(=O)Nc2cccc(C(C)=O)c2)cc1S(=O)(=O)N1CCOCC1	Bead autofluor inconclusive
CCOC(=O)C(C)C1(O)c2ccccc2-c2ncccc21 (stereo not drawn)	BoNT A protease inconclusive, Bead autofluor 23373
Cc1cccc(Cc2c(C)nc3c(C(=O)N4CCN(Cc5ccc6c(c5)OCO6)CC4)cnn3c2C)c1	none
CCc1ccc(NC(=O)NNC(=O)c2cc3ccccc3cc2O)cc1	none
O=C(NCCCN1CCN(Cc2ccccc2)CC1)c1nnc(Cc2c(F)cccc2Cl)o1	Bead autofluor 19523
CCOc1ccccc1NC(=O)c1ccccc1N(C)S(C)(=O)=O	none
Cc1ccc(N/C=C/C(=O)c2sc(-c3ccccc3)nc2C)cc1	BoNT A protease 32.2
CCOc1ccc(C2=Nn3c(nnc3-c3ccccc3OC)SC2)cc1	Bead autofluor 22729
N#Cc1nc(-c2ccccc2Cl)oc1N1CCN(C(=O)c2ccco2)CC1	none
